CHO-K1 Ca antag – counter-screen for M1 antagonists: effect in parental CHO-K1 cells. ATP-induced calcium, Fluo-8 fluorescence. inhibition, % at 3 µM. 360,000 tested, 0.6% active. AID 602250;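 active = inhibition above a per-plate cutoff, the plate's mean sample inhibition plus 3 SD, cut at about 24% in these data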
M1 ag – agonists of human M1 muscarinic receptor | P11229 | CHO-K1 hM1, Fluo-8 calcium fluorescence, agonist mode; 0% DMSO, 100% acetylcholine EC100 | activation, % at 3 µM | 360,000 tested, 0.33% active;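 active = activation above the run's mean compound activation plus 3 SD, cut at about 16% in these data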;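 note: peak over basal fluorescence ratio within a 140 s kinetic read after compound addition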
Target sequence (P11229 whole entry, looked up): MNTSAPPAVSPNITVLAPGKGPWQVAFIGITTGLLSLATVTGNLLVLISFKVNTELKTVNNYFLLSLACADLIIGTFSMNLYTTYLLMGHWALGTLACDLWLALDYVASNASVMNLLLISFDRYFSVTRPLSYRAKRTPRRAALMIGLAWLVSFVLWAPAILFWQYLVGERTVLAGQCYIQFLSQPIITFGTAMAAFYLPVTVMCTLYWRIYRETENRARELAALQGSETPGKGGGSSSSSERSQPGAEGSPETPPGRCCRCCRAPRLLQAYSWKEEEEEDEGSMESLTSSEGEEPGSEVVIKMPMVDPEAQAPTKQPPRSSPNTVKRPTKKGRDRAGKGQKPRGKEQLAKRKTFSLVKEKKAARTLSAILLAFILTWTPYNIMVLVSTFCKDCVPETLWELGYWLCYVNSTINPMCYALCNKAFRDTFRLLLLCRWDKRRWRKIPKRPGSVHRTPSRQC
M1 antag – blocks human M1 muscarinic receptor; AID 588852; P11229; CHO-K1 hM1, Fluo-8 calcium fluorescence, ACh EC80 antagonist; 360,000 tested, 1.3% active; inhibition, % at 3 µM;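 active = percent inhibition above its own plate's cutoff, namely the mean of that plate's compound wells plus 3 SD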;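 note: peak over basal fluorescence ratio during 140 s after agonist addition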
CHRM1 PAM – positive allosteric modulators of human M1 muscarinic receptor; activation, % at 3 µM; CHO-K1 hM1, Fluo-8 calcium fluorescence, ACh EC20; 0% = ACh EC20, 100% = maximal ACh; 360,000 tested, 0.088% active; AID 588819; P11229; in the data active = activation above about 19%, passing the limit was not always enough
CHO-K1 Ca ag – M1 agonist counterscreen hit in parental CHO-K1 cells | Fluo-8 calcium fluorescence; scaled to maximal ATP response, vehicle zero | activation, % at 3 µM | 360,000 tested, 0.48% active | AID 602248; in the data active = activation above about 15%;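 note: untransfected CHO-K1 host cells lacking M1 receptor as counterscreen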
CHO-K1 Ca PAM – nonselective activator or artifact in parental CHO-K1 calcium assay; activation, % at 3 µM; ATP EC20, Fluo-8 calcium fluorescence; 0% at ATP EC20, 100% at ATP max; 360,000 tested, 0.02% active;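 active = activation above the run cutoff, the mean activation of all test compounds plus 3 SD, cut at about 40% in these data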;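 note: peak over basal fluorescence ratio in a 140 s read after ATP addition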
Numbers stand for hits; n = inactive; x = no result shown. Only some compounds are listed: those with a hit (about 2.3% of all), similar ones and a draw of the others.

SMILES | CHO-K1 Ca antag | M1 ag | M1 antag | CHRM1 PAM | CHO-K1 Ca ag | CHO-K1 Ca PAM
O=C(c1ccc(Cl)cc1)C1CCCN(Cc2ccc3ncccc3c2)C1 (stereo not given) | n | n | 80.6 | n | n | n
Nc1c(C(=O)NCCc2ccccc2)c2nc3ccccc3nc2n1CCN1CCOCC1 | n | n | n | n | n | n
Nc1c(C(=O)NCCN2CCOCC2)c2nc3ccccc3nc2n1Cc1ccccc1 | n | n | n | n | 16.2 | n
O=C(Nc1ccccc1F)OC1CN2CCC1CC2 (stereo not given) | n | n | n | n | n | n
O=C(c1ccc2c(c1)OCO2)C1CCCN(Cc2ccc(F)c(F)c2)C1 (stereo not given) | n | n | 70.3 | n | n | n
C#CC[N+]1(C)[C@@H]2CC(OC(=O)C(CO)c3ccccc3)C[C@H]1C(O)C2 (stereo not given in full) | n | n | 100.7 | n | n | n
CCOC(=O)[C@]12Cc3cc(Cl)ccc3[C@H]1N(C1CCCCC1)C(=O)c1ccccc12 | n | x | x | x | n | n
O=C(O)C(O)(c1ccccc1)C1CCCC1 (stereo not given) | n | n | n | n | n | n
C[N+]1(C)C2CCC1CC(OC(=O)c1ccccc1)C2 (stereo not given) | n | n | n | n | n | n
Fc1ccc(C(OCCN2CCCC2)c2ccc(Br)cc2)cc1 (stereo not given) | n | n | 81.0 | n | n | n
O=C(N/N=C/c1c(O)n(CCc2ccccc2)c(=O)[nH]c1=O)c1ccccc1 | n | n | n | n | n | n
C[N+]12CCC(CC1)C(C(O)(c1cccc(Cl)c1)c1cccc(Cl)c1)C2 (stereo not given) | n | n | 97.2 | n | n | n
CC[N+]12CCC(CC1)C(C(O)(c1ccccc1)c1ccccc1)C2 (stereo not given) | n | n | 97.6 | n | n | n
Cc1ccccc1CC(=O)N(CCN(C)C)CC1CCCN(Cc2ccccc2F)C1 (stereo not given) | n | n | n | n | n | n
CCC1(CC)C(=O)NC(=O)N(CCc2ccccn2)C1=O | n | n | n | n | n | n
Fc1ccc(C(OCCN2CCN(CCCc3ccccc3)CC2)c2ccc(F)cc2)cc1 | n | n | n | n | n | n
Cc1ccc(OP2(=O)Nc3cc(C)c(C)cc3S2)cc1 (stereo not given) | n | n | n | n | n | n
CCC1(CC)COP(=O)(OCC(Cl)CCl)OC1 (stereo not given) | n | n | n | n | n | n
COC(=O)C1=C(c2c(C)noc2C)C[C@@H]2CC[C@H]1N2C(=O)N1CCc2cc(OC)c(OC)cc2C1 | n | n | n | n | n | n
CC(C)NC(C)Cc1ccc(I)cc1 (stereo not given) | n | n | n | n | n | n
CC(C)(C)C(=O)OC[N+](C)(C)CCOC(=O)C(O)(c1ccccc1)C1CCCC1 (stereo not given) | n | n | 98.2 | n | n | n
Cc1cc(NC(=O)C(Cl)(Cl)Cl)no1 | n | n | n | n | n | n
CCOC(=O)C(O)(c1ccc(NC(=O)NC)cc1)C(F)(F)F (stereo not given) | n | n | n | n | n | n
C[N+]1([O-])[C@@H]2CC(OC(=O)[C@H](CO)c3ccccc3)C[C@H]1[C@@H]1O[C@@H]12 (stereo not given in full) | n | n | 99.8 | n | n | n
COc1ccccc1N1C(=O)NC(=O)C2(Cc3cc(C)ccc3N(C)C2)C1=O (stereo not given) | n | n | n | n | n | n
SMILES | CHO-K1 Ca antag | M1 ag | M1 antag | CHRM1 PAM | CHO-K1 Ca ag | CHO-K1 Ca PAM
O=C(Nc1ccc(Cl)cc1)OC1CN2CCC1CC2 (stereo not given) | n | n | n | n | n | n
CC(=O)Nc1cccc([As](=O)(c2cccc(NC(C)=O)c2)c2cccc(NC(C)=O)c2)c1 | n | n | n | n | n | n
CN1CCN(CC#CCOc2ccc(Cl)cc2)CC1 | n | n | n | n | n | n
O=C(Nc1ccccc1Cl)OC1CN2CCC1CC2 (stereo not given) | n | n | 54.5 | n | n | n
Clc1cccc(C2NCCc3[nH]cnc32)c1 (stereo not given) | n | n | n | n | n | n
O=C(Nc1cccc(Cl)c1)OC1CN2CCC1CC2 (stereo not given) | 44.9 | n | n | n | 16.5 | n
O=C1NC(=O)C(=Cc2ccc(OCC(=O)N3CCOCC3)cc2)C(=O)N1 | 29.1 | n | n | n | n | n
Fc1ccc(C(OCCN2CCCC2)c2ccc(F)cc2)cc1 | n | n | 79.0 | n | n | n
O=P(Oc1ccccc1)(Oc1ccccc1)N1CCOCC1 | n | n | n | n | n | n
NCCc1ccc(OCc2ccccc2)c(OCc2ccccc2)c1 | n | n | n | n | 15.9 | n
C[N+]1(C)[C@@H]2CC[C@H]1CC(OC(=O)C(CO)c1ccccc1)C2 (stereo not given in full) | n | n | 99.3 | n | n | n
CCN(CC)P(=O)(c1n(CC)cc[n+]1CC)N(CC)CC | 32.4 | n | n | n | n | n
CN(C(=O)Cc1ccc2c(c1)OCO2)C1CCCN(Cc2ccccc2F)C1 (stereo not given) | n | n | 46.4 | n | n | n
O=C(Nc1cccc(Cl)c1)OCC#CCN1CCCC1 | n | 44.9 | 62.2 | n | n | n
COc1ccc2c(C)c(CC(=O)N3C[C@H]4C[C@@H](C3)c3cccc(=O)n3C4)c(=O)oc2c1C | n | n | n | n | n | n
Cc1ccc(C(O)(c2ccc(C)c(C)c2)C2CN3CCC2CC3)cc1C (stereo not given) | n | n | n | n | n | n
CCCC(CCC)C(=O)OC[N+](C)(C)CCOC(=O)C(O)(c1ccccc1)C1CCCC1 (stereo not given) | n | n | 99.1 | n | n | n
O=P1(Oc2ccccc2)C[C@@H](O)[C@@H](O)[C@H](COCc2ccccc2)O1 (stereo not given in full) | n | n | n | n | n | n
O=C(c1ccc(Cl)cc1)C1CCCN(Cc2cccc3cnccc23)C1 (stereo not given) | n | n | 70.0 | n | n | n
C[N+]1(C)C2CCC1CC(OC(=O)C(CO)c1ccccc1)C2 (stereo not given) | n | n | 100.5 | n | n | n
Nc1ccc2ccc3cccc[n+]3c2c1 | n | n | n | n | 32.3 | n
CC(=O)Nc1cc([As](=O)(O)O)ccc1O | n | 19.7 | n | n | n | n
CN(CCOc1ccc(C=C2C(=O)NC(=O)NC2=O)cc1)c1ccccn1 | n | n | n | n | n | n
CN(C)C(=O)Oc1ccc2c(c1)O/C(=C\c1cccc(Cl)c1)C2=O | n | n | n | n | n | n

Source: PubChem (The Scripps Research Institute Molecular Screening Center)
